Holding throughout (details): mRNA level, 48 h; actives raise or lower the signal
Read-out in assay [1]: Bcl-2 (BID) gene, BID (gene 637)
Briefly: LTEA_HepaRG_BID: Life Technologies and Expression Analysis (LTEA) Assay for Bcl-2 (BID) gene using HepaRG (AID 2283476). In outline:
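Duplicate 48 h treatments of HepaRG cells in serum-free induction medium spanned 100 uM downward in half-log steps, 0.5% DMSO. Transcript change quantified by qRT-PCR against three housekeeping genes, fitted up or down versus DMSO.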

Read-out in the next assay: Caspase-3 (Homo sapiens) (UniProt P42574)
Briefly: LTEA_HepaRG_CASP3: Life Technologies and Expression Analysis (LTEA) Assay for cysteine-aspartic acid protease (CASP3) using HepaRG (AID 2283477). In outline:
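Read-out is CASP3 mRNA level by TaqMan qRT-PCR in human HepaRG cells after 48 h chemical exposure. Eight half-log concentrations topping at 100 uM were tested in 0.5% DMSO; gain or loss was fitted relative to DMSO.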

Read-out in assay [2]: Cytochrome P450 (CYP24A1), CYP24A1 (gene 1591)
Briefly: LTEA_HepaRG_CYP24A1: Life Technologies and Expression Analysis (LTEA) Assay for Cytochrome P450 (CYP24A1) using HepaRG (AID 2283478). In outline:
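HepaRG, 48 h chemical exposure, 8-pt half-log CRC from 100 uM, 0.5% DMSO vehicle, duplicates. Endpoint: CYP24A1 mRNA by Fluidigm TaqMan qRT-PCR, normalized ACTB/GAPDH/POLR2A; gain/loss fit vs DMSO.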

Read-out in assay [3]: Cytochrome P450 (CYP1A2), CYP1A2 (gene 1544)
Nature of the assay: LTEA_HepaRG_CYP1A2: Life Technologies and Expression Analysis (LTEA) Assay for Cytochrome P450 (CYP1A2) using HepaRG (AID 2283479). In outline: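 CYP1A2 transcript induction or loss, quantified by Fluidigm qRT-PCR against three housekeeping genes, was fitted bidirectionally against 0.5% DMSO controls. Human HepaRG cells received eight half-log concentrations from 100 uM over 48 h.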

Read-out in assay [4]: cysteine-aspartic acid protease (CASP8), CASP8 (gene 841)
Nature of the assay: LTEA_HepaRG_CASP8: Life Technologies and Expression Analysis (LTEA) Assay for cysteine-aspartic acid protease (CASP8) using HepaRG (AID 2283480). In outline: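 Concentration-response in duplicate up to 100 uM (half-log steps, 0.5% DMSO) on differentiated HepaRG cultures for 48 h. Expression change of CASP8 mRNA is determined by TaqMan qRT-PCR with housekeeping-gene normalization.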

Read-out in assay [5]: Cytochrome P450 (CYP2B6), CYP2B6 (gene 1555)
Nature of the assay: LTEA_HepaRG_CYP2B6: Life Technologies and Expression Analysis (LTEA) Assay for Cytochrome P450 (CYP2B6) using HepaRG (AID 2283481). In outline:
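HepaRG cells plated 48 h, switched to serum-free induction medium, then dosed 48 h (8 points, half-log from 100 uM, 0.5% DMSO). RNA isolated; CYP2B6 expression measured by qRT-PCR; gain or loss fitted relative to DMSO.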

Read-out in assay [6]: Cytochrome P450 2C19 (Homo sapiens) (UniProt P33261)
Nature of the assay: LTEA_HepaRG_CYP2C19: Life Technologies and Expression Analysis (LTEA) Assay for CYP2C19 using HepaRG (AID 2283482). In outline:
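Transcript levels of CYP2C19 were quantified by qRT-PCR after HepaRG cells were treated for 48 hours with test chemicals up to 100 uM (eight half-log concentrations, 0.5% DMSO vehicle). Gain or loss of signal was fitted relative to DMSO.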

Read-out in another assay: CYP2C8 (gene 1558)
Briefly: LTEA_HepaRG_CYP2C8: Life Technologies and Expression Analysis (LTEA) Assay for CYP2C8 using HepaRG (AID 2283483). In outline:
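This is a transcriptional endpoint in HepaRG cultures: 48 h exposure, highest concentration 100 uM. CYP2C8 mRNA is quantified by TaqMan qRT-PCR.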

Read-out in another assay: CYP2C9 (gene 1559)
Nature of the assay: LTEA_HepaRG_CYP2C9: Life Technologies and Expression Analysis (LTEA) Assay for CYP2C9 using HepaRG (AID 2283484). In outline:
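Eight-point concentration-response (highest 100 uM, half-log dilutions) in HepaRG cells for 48 h; CYP2C9 expression by qRT-PCR normalized to ACTB, GAPDH, POLR2A. Bidirectional fit, DMSO baseline.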

Read-out in the next assay: CYP2E1 (gene 1571)
Briefly: LTEA_HepaRG_CYP2E1: Life Technologies and Expression Analysis (LTEA) Assay for CYP2E1 using HepaRG (AID 2283485). In outline:
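CYP2E1 transcript measured by Fluidigm qRT-PCR against three housekeeping genes in human HepaRG cells treated 48 h (top 100 uM, half-log steps, 0.5% DMSO vehicle). Gain or loss fitted relative to DMSO baseline.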

Read-out in another assay: CYP4A11 (gene 1579)
Nature of the assay: LTEA_HepaRG_CYP4A11: Life Technologies and Expression Analysis (LTEA) Assay for CYP4A11 using HepaRG (AID 2283486). In outline: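 HepaRG, 48 h chem exposure, 8 conc (100 uM top, half-log), 0.5% DMSO vehicle; qRT-PCR readout, housekeeping-gene normalized; bidirectional curve fit vs DMSO baseline.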

Read-out in assay [7]: Cytochrome P450 3A4 (Homo sapiens) (UniProt P08684)
Briefly: LTEA_HepaRG_CYP3A4: Life Technologies and Expression Analysis (LTEA) Assay for CYP3A4 using HepaRG (AID 2283487). In outline: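 In a human hepatic line (HepaRG), duplicate wells were treated 48 h with up to 100 uM chemical in half-log dilutions. Endpoint: CYP3A4 mRNA induction or loss relative to 0.5% DMSO vehicle, by qRT-PCR.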

Read-out in assay [8]: DNA damage-inducible transcript 3 (DDIT3), DDIT3 (gene 1649)
Nature of the assay: LTEA_HepaRG_DDIT3: Life Technologies and Expression Analysis (LTEA) Assay for DNA damage-inducible transcript 3 (DDIT3) using HepaRG (AID 2283488). In outline:
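DDIT3 transcript was quantified by qRT-PCR with ACTB/GAPDH/POLR2A normalization after 48 h chemical treatment of differentiated HepaRG cells in 0.5% DMSO. Dosing was eight-point, half-log, top 100 uM, duplicate wells. Curves fitted bidirectionally versus DMSO.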

Read-out in assay [9]: Pro-epidermal growth factor (Homo sapiens) (UniProt P01133)
Briefly: LTEA_HepaRG_EGF: Life Technologies and Expression Analysis (LTEA) Assay for Epidermal growth factor (EGF) using HepaRG (AID 2283489). In outline: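 HepaRG, 48 h dosing, 100 uM top, half-log x8, 0.5% DMSO. Readout: TaqMan qRT-PCR (Fluidigm array), housekeeping-normalized. Gain or loss of signal fit vs DMSO.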

Read-out in assay [10]: Early growth response protein 1 (EGR1) transcription factor, EGR1 (gene 1958)
Briefly: LTEA_HepaRG_EGR1: Life Technologies and Expression Analysis (LTEA) Assay for Early growth response protein 1 (EGR1) transcription factor using HepaRG (AID 2283490). In outline: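 EGR1 expression change in human HepaRG after 48 h chemical exposure, assessed by housekeeping-normalized qRT-PCR; concentration-response up to 100 uM, fitted in both directions against DMSO controls.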

Read-out in assay [11]: Ezrin (EZR), EZR (gene 7430)
Nature of the assay: LTEA_HepaRG_EZR: Life Technologies and Expression Analysis (LTEA) Assay for Ezrin (EZR) using HepaRG (AID 2283491). In outline:
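Gain or loss of EZR mRNA is scored relative to 0.5% DMSO in human HepaRG cultures treated 48 h with test chemicals in duplicate, eight half-log concentrations from 100 uM.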

Read-out in assay [12]: Cytochrome P450 3A7 (Homo sapiens) (UniProt P24462)
Nature of the assay: LTEA_HepaRG_CYP3A7: Life Technologies and Expression Analysis (LTEA) Assay for CYP3A7 using HepaRG (AID 2283492). In outline: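 Human HepaRG liver cells, 48 h post-plating, switched to serum-free induction medium and exposed in duplicate for 48 h. Dosing: 100 uM top, half-log dilutions, 8 points, 0.5% DMSO vehicle. Read-out: CYP3A7 mRNA, gain or loss fitted against DMSO baseline.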

Read-out in the next assay: CYP3A5 (gene 1577)
Briefly: LTEA_HepaRG_CYP3A5: Life Technologies and Expression Analysis (LTEA) Assay for CYP3A5 using HepaRG (AID 2283493). In outline:
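mRNA levels were quantified by qRT-PCR on Fluidigm arrays and normalized to three housekeeping genes. Differentiated HepaRG cells received 48 h exposure (top 100 uM, half-log steps, 0.5% DMSO vehicle, duplicate); bidirectional fitting versus DMSO.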

Read-out in assay [13]: Fatty Acid-Binding Protein 1 (FABP1), FABP1 (gene 2168)
Nature of the assay: LTEA_HepaRG_FABP1: Life Technologies and Expression Analysis (LTEA) Assay for Fatty Acid-Binding Protein 1 (FABP1) using HepaRG (AID 2283494). In outline: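 Values reflect bidirectional concentration-response fitting of FABP1 mRNA change against 0.5% DMSO controls. Human HepaRG cultures received eight half-log doses (top 100 uM) for 48 h; expression quantified by TaqMan qRT-PCR with housekeeping-gene normalization.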

Read-out in assay [14]: Cytochrome P450 4A22 (Homo sapiens) (UniProt Q5TCH4)
Nature of the assay: LTEA_HepaRG_CYP4A22: Life Technologies and Expression Analysis (LTEA) Assay for Cytochrome P450 4A22 (CYP4A22) using HepaRG (AID 2283495). In outline: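 Readout is CYP4A22 transcript induction or loss, quantified by qRT-PCR and normalized to ACTB, GAPDH and POLR2A. Human HepaRG cells receive test chemicals for 48 h at eight half-log concentrations from 100 uM in 0.5% DMSO.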

Consider three compounds from PubChem BioAssay (EPA / NIEHS).

By AC50 is commonly meant the concentration giving half of the maximal activity seen.

The source made the active and inactive calls. How the source made its calls: active means hit-call score of the fitted dose curve at least 0.9, where 1 is the maximum; inactive means score below 0.9.

Sequence of Cytochrome P450 2C19 (Homo sapiens) (P33261 whole entry, looked up): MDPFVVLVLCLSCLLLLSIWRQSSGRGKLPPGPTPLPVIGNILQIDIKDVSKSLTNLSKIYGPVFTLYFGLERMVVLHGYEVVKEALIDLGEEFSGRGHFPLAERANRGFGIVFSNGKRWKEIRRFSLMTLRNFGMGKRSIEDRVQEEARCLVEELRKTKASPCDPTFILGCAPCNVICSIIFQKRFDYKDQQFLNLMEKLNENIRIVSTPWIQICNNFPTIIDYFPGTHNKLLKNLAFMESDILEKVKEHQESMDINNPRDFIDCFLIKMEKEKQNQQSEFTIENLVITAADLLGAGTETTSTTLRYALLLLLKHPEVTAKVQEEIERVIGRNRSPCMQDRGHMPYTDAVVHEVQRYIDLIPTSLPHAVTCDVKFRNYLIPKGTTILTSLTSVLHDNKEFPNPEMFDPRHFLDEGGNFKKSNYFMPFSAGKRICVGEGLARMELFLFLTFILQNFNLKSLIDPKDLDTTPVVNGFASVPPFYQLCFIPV
Sequence of Cytochrome P450 3A4 (Homo sapiens) (P08684 whole entry, looked up): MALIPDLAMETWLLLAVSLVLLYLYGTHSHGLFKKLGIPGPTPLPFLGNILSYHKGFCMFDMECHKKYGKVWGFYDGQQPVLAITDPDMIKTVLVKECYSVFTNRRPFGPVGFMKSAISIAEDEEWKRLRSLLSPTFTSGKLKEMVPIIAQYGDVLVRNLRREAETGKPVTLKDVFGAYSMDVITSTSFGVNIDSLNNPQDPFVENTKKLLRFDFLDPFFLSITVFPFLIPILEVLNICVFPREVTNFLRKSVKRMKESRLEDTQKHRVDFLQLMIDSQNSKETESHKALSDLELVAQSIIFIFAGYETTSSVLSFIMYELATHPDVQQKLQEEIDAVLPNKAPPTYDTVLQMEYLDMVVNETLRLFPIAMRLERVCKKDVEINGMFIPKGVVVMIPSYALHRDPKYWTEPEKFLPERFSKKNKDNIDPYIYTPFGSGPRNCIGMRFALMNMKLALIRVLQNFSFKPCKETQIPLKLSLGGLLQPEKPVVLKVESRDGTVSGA
Sequence of Caspase-3 (Homo sapiens) (P42574 whole entry, looked up): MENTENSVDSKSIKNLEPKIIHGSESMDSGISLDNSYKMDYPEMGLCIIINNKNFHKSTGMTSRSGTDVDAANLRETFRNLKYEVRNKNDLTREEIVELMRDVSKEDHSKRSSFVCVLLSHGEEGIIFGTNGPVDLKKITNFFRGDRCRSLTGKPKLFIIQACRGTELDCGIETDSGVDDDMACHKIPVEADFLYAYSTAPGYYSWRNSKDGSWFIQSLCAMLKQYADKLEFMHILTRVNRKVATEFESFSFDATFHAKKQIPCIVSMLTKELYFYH
Sequence of Cytochrome P450 3A7 (Homo sapiens) (P24462 whole entry, looked up): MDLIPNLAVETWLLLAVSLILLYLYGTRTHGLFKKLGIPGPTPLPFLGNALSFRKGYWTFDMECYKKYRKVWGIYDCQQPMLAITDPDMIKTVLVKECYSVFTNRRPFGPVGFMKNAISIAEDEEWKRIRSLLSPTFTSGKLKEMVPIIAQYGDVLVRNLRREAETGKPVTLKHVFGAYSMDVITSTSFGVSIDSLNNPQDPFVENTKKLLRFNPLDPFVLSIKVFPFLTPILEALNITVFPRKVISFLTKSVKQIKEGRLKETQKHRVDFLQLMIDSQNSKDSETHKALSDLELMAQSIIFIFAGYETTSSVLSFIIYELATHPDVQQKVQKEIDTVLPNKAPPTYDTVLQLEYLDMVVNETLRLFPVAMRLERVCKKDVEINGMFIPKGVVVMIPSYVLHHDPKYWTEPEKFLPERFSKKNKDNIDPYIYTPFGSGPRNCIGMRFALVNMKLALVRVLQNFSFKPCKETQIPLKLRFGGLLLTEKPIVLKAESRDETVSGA

Take `Nc1ccc(Nc2ccccc2)cc1`: the outcome (in [1]; with Caspase-3 (Homo sapiens); in assay [2]; in assay [4]; in assay [6]; with CYP2C8 (gene 1558)) was inactive. Besides, the outcome (with CYP2C9 (gene 1559); in the assay with CYP4A11 (gene 1579); in assay [7]; in [8]; in assay [9]; in assay [10]) was inactive. The compound was called inactive (in [11]; with CYP3A5 (gene 1577); in assay [14]). The AC50 was 4.54 µM (active) in assay [3]; 33.7 µM (active) in assay [5]; 71.2 µM (active) with CYP2E1 (gene 1571); 62.7 µM (active) in assay [12]; 50 µM (active) in [13].
With `On1ccccc1=S`, the result (in [1]; in the assay with Caspase-3 (Homo sapiens); in assay [2]; in [3]; in assay [4]; in assay [5]) was inactive. The call (in assay [6]; with CYP2C8 (gene 1558); in the assay with CYP2C9 (gene 1559); in the assay with CYP2E1 (gene 1571); in the assay with CYP4A11 (gene 1579); in [7]) was inactive. Moreover, the compound was called inactive (in assay [8]; in assay [10]; in assay [11]; in [12]; with CYP3A5 (gene 1577); in assay [13]).
As to `C1N2CN3CN1CN(C2)C3`, the compound was called inactive (in [1]; in the assay with Caspase-3 (Homo sapiens); in assay [2]; in [4]; in assay [5]; in assay [6]). Further, the result (in the assay with CYP2C8 (gene 1558); with CYP2C9 (gene 1559); with CYP2E1 (gene 1571); with CYP4A11 (gene 1579); in [7]; in [8]) was inactive. For the same compound, the call (in assay [9]; in [10]; in assay [11]; in assay [12]; with CYP3A5 (gene 1577); in [13]) was inactive. Besides, the call in [14] was inactive. Also, the concentration at half-maximal activity (AC50) in assay [3] is 68.7 µM (active).
